Experimental data from the supplement of paper PMC9023506.
Where a name gives a salt, the structure may show the parent alone.

system: Danio rerio larvae (5 dpf); test: optomotor response to green moving lines, difference vs DMSO (percentage points (treated minus DMSO)); higher = more of the behaviour than the DMSO vehicle control; details: 10 µM; exposure time: 3 h pre-incubation + 3 h imaging
Experimental: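 5-dpf wild-type zebrafish larvae were imaged in 96-well plates. They were treated with 190 Tocris FDA-approved drugs at 10 µM (1 µl/ml DMSO) for 3 h before and 3 h during imaging at 28.5 °C, 48 larvae per drug. Automated image analysis gave % time moving and optomotor responses. Values are drug group mean minus DMSO vehicle mean (n=844), in percentage points, for 10 behaviours.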

Row | Compound | optomotor response to green moving lines
1 | Cn1nnc2c(C(N)=O)ncn2c1=O [Temozolomide] | -1.84
2 | CC1CNc2c(cccc2S(=O)(=O)N[C@@H](CCCNC(=N)N)C(=O)N2CC[C@@H](C)C[C@@H]2C(=O)O)C1 (stereo not given in full) [Argatroban] | -1.18
3 | Cc1nc(Nc2ncc(C(=O)Nc3c(C)cccc3Cl)s2)cc(N2CCN(CCO)CC2)n1 [Dasatinib] | -4.87
4 | Nc1ccn([C@@H]2O[C@H](CO)[C@@H](O)C2(F)F)c(=O)n1 [Gemcitabine hydrochloride] | 0.29
5 | O=C(O)CCCc1ccccc1 [Sodium 4-Phenylbutyrate] | -2.96
6 | O=C(O)c1cc(/N=N/c2ccc(S(=O)(=O)Nc3ccccn3)cc2)ccc1O [Sulfasalazine] | 0.416
7 | CCCCCOC(=O)Nc1nc(=O)n([C@@H]2O[C@H](C)[C@@H](O)[C@H]2O)cc1F [Capecitabine] | 1.46
8 | CCCC1O[C@@H]2C[C@H]3[C@@H]4CCC5=CC(=O)C=C[C@]5(C)[C@H]4[C@@H](O)C[C@]3(C)[C@]2(C(=O)CO)O1 (stereo not given in full) [Budesonide] | 0.891
9 | Cc1nc(-c2ccc(OCC(C)C)c(C#N)c2)sc1C(=O)O [Febuxostat] | -4.77
10 | CC(C)Nc1cccnc1N1CCN(C(=O)c2cc3cc(NS(C)(=O)=O)ccc3[nH]2)CC1 [Delavirdine mesylate] | -4.7
11 | O=c1[nH]c(=O)n([C@H]2C[C@H](O)[C@@H](CO)O2)cc1C(F)(F)F [Trifluorothymidine] | 6.4
12 | COc1cc(Nc2c(C#N)cnc3cc(OCCCN4CCN(C)CC4)c(OC)cc23)c(Cl)cc1Cl [Bosutinib] | 2.65
13 | Nc1cccc2c1CN(C1CCC(=O)NC1=O)C2=O (stereo not given) [Lenalidomide] | 7.44
14 | CS(=O)(=O)CCNCc1ccc(-c2ccc3ncnc(Nc4ccc(OCc5cccc(F)c5)c(Cl)c4)c3c2)o1 [Lapatinib] | 0.954
15 | OCCN(CCO)c1nc(N2CCCCC2)c2nc(N(CCO)CCO)nc(N3CCCCC3)c2n1 [Dipyridamole] | 5.01
16 | CC(=O)O[C@H]1C(=O)[C@@]2(C)[C@H]([C@H](OC(=O)c3ccccc3)[C@]3(O)C[C@H](OC(=O)[C@H](O)[C@@H](NC(=O)c4ccccc4)c4ccccc4)C(C)=C1C3(C)C)[C@]1(OC(C)=O)CO[C@@H]1C[C@@H]2O [Taxol] | -4.62
17 | CN(C)CCc1c[nH]c2ccc(Cn3cncn3)cc12 [Rizatriptan benzoate] | 3.24
18 | CC(C)c1nc(CN(C)C(=O)N[C@H](C(=O)N[C@@H](Cc2ccccc2)C[C@H](O)[C@H](Cc2ccccc2)NC(=O)OCc2cncs2)C(C)C)cs1 [Ritonavir] | -6.36
19 | CN1CCN(CCCN2c3ccccc3Sc3ccc(Cl)cc32)CC1 [Prochlorperazine dimaleate] | 3.92
20 | Clc1ccc2nsnc2c1NC1=NCCN1 [Tizanidine hydrochloride] | -0.817

Row | Compound | optomotor response to green moving lines
21 | CC1(C)O[C@@H]2[C@@H](CO[C@@]3(COS(N)(=O)=O)OC(C)(C)O[C@@H]23)O1 [Topiramate] | -1.84
22 | C[C@H]1O[C@H](O[C@H]2[C@H](O)[C@@H](O)[C@@H](O[C@H]3[C@H](O)[C@@H](O)C(O)O[C@@H]3CO)O[C@@H]2CO)[C@H](O)[C@@H](O)[C@@H]1N[C@H]1C=C(CO)[C@@H](O)[C@H](O)[C@H]1O (stereo not given in full) [Acarbose] | 6.59
23 | Cc1ccc(O)c([C@H](CCN(C(C)C)C(C)C)c2ccccc2)c1 [Tolterodine L-tartrate] | 0.477
24 | CCOC(=O)N1CCC(=C2c3ccc(Cl)cc3CCc3cccnc32)CC1 [Loratidine] | -5.38
25 | CCc1nc(N)nc(N)c1-c1ccc(Cl)cc1 [Pyrimethamine] | 6.72
26 | Clc1ccccc1C(c1ccccc1)(c1ccccc1)n1ccnc1 [Clotrimazole] | -19.6
27 | Cc1ccc(-c2cc(C(F)(F)F)nn2-c2ccc(S(N)(=O)=O)cc2)cc1 [Celecoxib] | 0.469
28 | CN(C)CCC[C@@]1(c2ccc(F)cc2)OCc2cc(C#N)ccc21 [Escitalopram oxalate] | 1.9
29 | CC(C)CN(C[C@@H](O)[C@H](Cc1ccccc1)NC(=O)O[C@H]1CO[C@H]2OCC[C@H]21)S(=O)(=O)c1ccc(N)cc1 [Darunavir] | 1.64
30 | C=CC(=O)N1CCC[C@@H](n2nc(-c3ccc(Oc4ccccc4)cc3)c3c(N)ncnc32)C1 [Ibrutinib] | -2.12
31 | Clc1ccc(COC(Cn2ccnc2)c2ccc(Cl)cc2Cl)c(Cl)c1 (stereo not given) [Miconazole nitrate] | -5.21
32 | CC(C)n1c(/C=C/C(O)CC(O)CC(=O)O)c(-c2ccc(F)cc2)c2ccccc21 (stereo not given) [Fluvastatin sodium] | -3.1
33 | O=C(O[C@@H]1C[C@@H]2C[C@H]3C[C@H](C1)N2CC3=O)c1c[nH]c2ccccc12 [Dolasetron mesylate] | -11.6
34 | NC(=O)OCC(COC(N)=O)c1ccccc1 [Felbamate] | -9.03
35 | CC(=O)Oc1ccccc1C(=O)O [Aspirin] | -12.5
36 | O=C(O)C[C@H](O)C[C@H](O)/C=C/c1c(C2CC2)nc2ccccc2c1-c1ccc(F)cc1 [Pitavastatin calcium] | 11
37 | COc1cc(N)c(Cl)cc1C(=O)NC1CCN(CCCOc2ccc(F)cc2)CC1OC (stereo not given) [Cisapride] | 5.81
38 | OC(CNCC(O)C1CCc2cc(F)ccc2O1)C1CCc2cc(F)ccc2O1 (stereo not given) [Nebivolol hydrochloride] | -4.67
39 | CC(=O)NC[C@H]1CN(c2ccc(N3CCOCC3)c(F)c2)C(=O)O1 [Linezolid] | 5.36
40 | COc1cc2nc(N3CCN(C(=O)c4ccco4)CC3)nc(N)c2cc1OC [Prazosin hydrochloride] | -10.2
